Shown are actives, neighbours in structure and some others; about 14% of the full set was active somewhere.
LmPK inh: inhibitors of Leishmania mexicana pyruvate kinase. purified LmPK, Kinase-Glo ATP luminescence, 1 h. Q27686. Potency, µM (highest dose often 57.5 µM), without a hit: at the highest dose activity change, negative = inhibition, most hits filed as inhibitors. 290,000 compounds, 0.37% hits; note: potency is the fitted concentration of half-maximal effect; % is set by controls: 0 for no effect and ±100 for the full control effect
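Purified LmPK (0.1 nM) converted ADP (0.1 mM) to ATP with PEP (0.5 mM) in imidazole buffer pH 7.2 with KCl and MgCl2, 1 h at room temperature. ATP was read by Kinase-Glo luminescence; data normalized to uninhibited and no-enzyme controls.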
CHX counter: counter-screen hit for Shiga toxin inhibitors, cycloheximide. cell reporter, cycloheximide protein synthesis inhibition counterscreen. max response, %. AID 2314. 300,000 compounds, 12% hits; in the data active = max response mostly above about 13%, no sharp cut-off; inactive = mostly below about 14%; note: read at 38.3 µM for the half of the compounds with a filed dose; 0% is about no effect
NS1 function inh: influenza NS1 inhibition. 270,000 compounds, 0.4% hits. Potency, µM (doses to about 46.1 µM), without a hit: top-dose activity, positive = more growth; calls by dose curve; note: potency is the fitted concentration of half-maximal effect; actives are rising curves; nearly all actives have a fitted effect of over 50% in size
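Growth recovery, yeast-based: influenza A NS1 expressed in S. cerevisiae causes slow growth, and suppressors are detected by OD600. The parent strain without NS1 is used as positive control.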
Shiga toxin inh: blocks Shiga toxin action in Vero cells | AID 2315 | Vero cells, Shiga toxin protein synthesis inhibition reporter | inhibition, % at 38.7 µM | 290,000 compounds, 9.2% hits; in the data active = inhibition mostly above about 28%, no sharp cut-off; inactive = mostly below about 43%; note: 0% is about no effect
FBPA Giardia inh: inhibitors of Giardia lamblia fructose-1,6-bisphosphate aldolase; 290,000 compounds, 0.71% hits; A8B2U2; purified Giardia FBPA; Potency, µM (top dose mostly 59.6 µM), inactives show at the highest dose activity, negative = inhibition, actives largely listed as inhibitors; note: potency is the fitted concentration of half-maximal effect; % is set by controls: 0 for no effect and ±100 for the full control effect; nearly all actives have a fitted effect of over 55% in size
Target sequence (A8B2U2 whole entry, looked up): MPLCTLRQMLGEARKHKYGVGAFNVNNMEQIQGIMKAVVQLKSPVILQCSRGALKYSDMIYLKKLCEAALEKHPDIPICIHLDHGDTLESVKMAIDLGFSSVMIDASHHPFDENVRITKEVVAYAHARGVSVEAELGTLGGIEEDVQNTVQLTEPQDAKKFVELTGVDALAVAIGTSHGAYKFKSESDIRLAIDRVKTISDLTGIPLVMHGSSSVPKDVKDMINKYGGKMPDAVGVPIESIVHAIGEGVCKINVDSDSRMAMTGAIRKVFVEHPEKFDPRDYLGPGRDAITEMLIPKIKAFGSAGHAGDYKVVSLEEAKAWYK
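Giardia FBPA (40 nM reagent) was preincubated 10 min at RT with compound (up to 57.5 uM final), then substrate plus GAPDH/TPI/NAD/arsenate coupling system with diaphorase/resazurin was added; resorufin fluorescence (525/598 nm) was read after 20 min.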
* = called active by the depositor; ? = inconclusive; . = no result given; [ ] = dose if it differs, or a comment. Unless noted, calls come from the whole dose curve; as a rule, active = well fitted curve in the direction sought with a large enough effect; inconclusive = small, poorly fitted or top-dose-only effect, or another doubt; inactive = no such curve, though single readings can be large; an effect the other way counts as inactive or inconclusive.

SMILES	LmPK inh	CHX counter	NS1 function inh	Shiga toxin inh	FBPA Giardia inh
COc1ccc(NC(=S)Nc2ccc3nc(C)c(C)nc3c2)cc1	4%	3	11%	-7	?
O=C(NCCc1ccc(F)cc1)c1cccs1	-4%	26*	-20%	91*	-6%
O=C(CSc1nc2ccccc2o1)N/N=C/c1ccc(C(=O)O)cc1	-3%	6	4%	20	-9%
Cc1cc(NCCCn2ccnc2)n2nc(-c3ccc(Cl)cc3)cc2n1	1%	20*	2%	57	-4%
CCN(C(=O)COC(=O)c1[nH]c(C)c(C(C)=O)c1C)C1CCS(=O)(=O)C1 (stereo unspecified)	0%	-3	3%	-5	-2%
S=C1NC2(CCCCC2)Nc2ccccc21	-4%	16*	7%	33	-9%
O=C1CN(C(=O)/C=C/c2cc(Br)ccc2F)CCN1	-9%	-3	-4%	-7	7%
COC(=O)c1ccc(NC(=O)C(=O)c2cccn2C)cc1	?	29*	.	54*	-1%
COc1cccc2cc(CC(=O)c3ccccc3)c(=O)oc12	-1%	18	5%	44*	1%
O=C(Cc1ccccc1)c1ccc(Cl)cc1	-19%	32*	3%	60*	3%
CC1=CC2=NC(=O)/C(=C\c3ccc(-c4ccc(Cl)cc4)o3)C(=N)N2O1	3%	18*	13%	0	3%
O=C(Nc1ccc(Cl)cc1)Nc1nnc(Cc2ccc([N+](=O)[O-])cc2)s1	-3%	-4	-4%	-10	4%
CCOc1ccc(N2CC(C(=O)Nc3ccccc3N3CCCC3)CC2=O)cc1 (stereo unspecified)	-4%	-2	-2%	-4	.
Cc1c(C(=O)NCCCN2CCOCC2)sc2nc(-c3ccccc3)cn12	-1%	-2	-4%	13	-5%
S=C(Nc1cccnc1)Nc1cccc2cnccc12	1%	1	.	-14	?
CC1CCCC/C1=N\NC(=S)Nc1ccccc1 (stereo unspecified)	2%	18*	0%	30	?
COC(=O)c1ccc2c(c1O)C(=O)c1ccccc1C2=O	-1%	39*	-41%	64*	?
CCCCC(CC)c1nnc(NC(=O)c2cccs2)s1 (stereo unspecified)	2%	1	-61%	15	7%
Nc1c(C(=O)Nc2ccc(Br)cc2)sc2nc(-c3ccco3)ccc12	0%	29*	19%	38*	-3%
Cc1oc(-c2ccc(-c3ccccc3)cc2)nc1CN(C)C1CCOC1 (stereo unspecified)	-3%	60*	2%	75*	0%
COC(=O)C1CCN(C(=O)c2sc3nc(-c4ccccc4)cn3c2C)CC1	1%	9	-5%	-6	-1%
Cc1cccc(OCc2n[nH]c(=S)n2C2CCCCC2)c1	18µM*	1	-17%	-5	4%
COc1ccc(C2CC(c3ccccc3)=NN2c2ccc(Cl)c(C(=O)O)c2)cc1 (stereo unspecified)	12%	26*	10%	45*	2%
Cc1ccccc1Nc1oc(-c2ccccc2)nc1CCc1ccccc1	.	.	.	.	-1%
CCCNC(=O)Cn1c2ccccc2c2nc(=O)cc(C)n21	5%	2	-6%	-13	0%
SMILES	LmPK inh	CHX counter	NS1 function inh	Shiga toxin inh	FBPA Giardia inh
c1ccc(CSc2n[nH]c(-c3ccco3)n2)cc1	-3%	20*	-96%	81*	-26%
O=C1CN(S(=O)(=O)c2cc(C(=O)O)ccc2Cl)c2ccccc2N1	12%	-4	4%	-6	-14%
CC1CCN(C(=O)CSCC(=O)Nc2nc(-c3cccs3)cs2)CC1	7%	10*	-27%	45*	-2%
OCCNc1nc(-c2ccccc2)nc2c1oc1ccccc12	-1%	2	-5%	10	-7%
CCOc1ccc(NC(=O)c2ccc(NC(=O)COC(=O)Cc3ccc(OC)cc3)cc2)cc1	5%	18	9%	60*	5%
CCOc1ccc(CNCc2c(C(=O)O)n(Cc3ccccc3C)c3cc(OC)ccc23)cc1OC	.	-3	.	4	.
COc1ccc(/C=C2\CCCc3c2nc2ccccc2c3C(=O)O)cc1OC	8%	-2	6%	-12	7.9µM*
N=C1CCC[C@@H]1C(=S)SCCC(N)=O	.	.	2%	.	.
CN(C)c1ccc(CNc2nc3ccccc3s2)cc1	-5%	34*	-11%	68*	8%
N#Cc1ccc(-n2nccc2-c2cnc3n(c2=O)CCS3)cc1	0%	26*	0%	2	3%
O=C(OCCN1CCOCC1)c1ccc(OCCN2CCOCC2)cc1	5%	-2	-5%	-7	-29%

Screening data (PubChem)
